{"source": "the supplement of paper PMC6555819", "data": [{"test_system": "VDR:RXRa (NR concentration 270 nM, RXRa partner concentration 90 nM)", "experiment": "PBM binding z-score (relative to random genomic background probes); higher = stronger binding; sequences stand for … in GC…GCGATTGACAGCGTAGAATGAAGG", "method": "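Protein-binding microarray (Agilent 4x180K custom design, double-stranded 60-nt probes: 5' GC cap, 34-nt variable region, 24-nt constant primer region; full probe sequence given). Purified or IVT nuclear receptor:RXRα heterodimers (3:1 NR:RXRα, mostly 270:90 nM) or homodimers were incubated for 1 h in PBS with 2% milk and no ligand, then detected with Alexa488 antibodies. Fluorescence from o1-orientation probes (~5 replicates averaged) was converted to z-scores against 500 random hg19 background probes. Variable regions are seed direct-repeat (DR0–DR5) sites, all their single-nucleotide variants and half-site ablations.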", "values": [{"sequence": "GCTATTAGTTGAAAGGGCAACCAAATGATTCTCG", "PBM binding z-score": 0.604}, {"sequence": "AGAATGAGGTTATTAAAATCAGGGAATTGCGGTC", "PBM binding z-score": 0.984}, {"sequence": "ACTAGTTGGTCAGCTGAGCTCACACACAATTCGG", "PBM binding z-score": -0.299}, {"sequence": "AATACAGGGTCACTAGGCCAGATTAGGTACGAAT", "PBM binding z-score": 4.21}, {"sequence": "ATCGAAACGTCGAGGTGAGTATAGAGAAAGGGAA", "PBM binding z-score": -0.325}, {"sequence": "TCTAGTTGGTCAAGGAGGTCACACACGACGGGTA", "PBM binding z-score": 5.23}, {"sequence": "TTACCAAGGTGAGCTGAGGTCCTTGATCCAACTC", "PBM binding z-score": 0.464}, {"sequence": "TCTTGTAGATCAATAGAGGGTAAGAAAGTGCGCT", "PBM binding z-score": 0.717}, {"sequence": "AATACAGGGTCACTAGGCCAGGGTAGGTACGAAT", "PBM binding z-score": 4}, {"sequence": "TAGCCTAGGTCAGATCGTGCCAGTATACGCTATA", "PBM binding z-score": 0.516}, {"sequence": "AGAACGAGGGGAATGAGTTGATAGCACGGGTGGC", "PBM binding z-score": 2.09}, {"sequence": "AGAATGAGGTTAAGAACAGGGAAACAGAATACAT", "PBM binding z-score": 1.04}, {"sequence": "GCGACTGGGGCAAAACAGGTTACCATAAGGTTGG", "PBM binding z-score": 0.212}, {"sequence": "CGAACTAGGTCATCCAGGACAGCGAATACATTGA", "PBM binding z-score": 4.63}, {"sequence": "CGTCAAAGTTCCACTAAGGTAACGTAAAGCACGC", "PBM binding z-score": 0.211}, {"sequence": "TCTTTTAGATCAAAGGTTAAGAAAGCCGAAGCCT", "PBM binding z-score": 1.51}, {"sequence": "ATATGTAGGTTATCGGGTCACTCAGTTTGCGCAT", "PBM binding z-score": 5}, {"sequence": "GATACAGGGTCAAGGCAAGAGTACGCGTATTGAT", "PBM binding z-score": 4.62}, {"sequence": "AGTCAAAGTTCATCTAGATAACGTAAGATATGCT", "PBM binding z-score": 4.66}, {"sequence": "ATACCAAGGTGACCGTGAGGTCGTTGATACTAAC", "PBM binding z-score": 4.04}, {"sequence": "CGTCAAAGCTCAAGGTAACGTAACAGAAAGCAGC", "PBM binding z-score": -0.278}, {"sequence": "CCGAGTAGGTTATGGGGCATTGAGGCAACGGTGA", "PBM binding z-score": 0.258}, {"sequence": "CCTCGGAGGACATAAGGTCAGAGCTGTCCGCTTT", "PBM binding z-score": 1.91}, {"sequence": "CCTTACGGGTTACTGACAGGTTATAGCATTTGGA", "PBM binding z-score": 0.637}, {"sequence": "ACAGACAGGTGAGTGAAGTTAACTCAGCTGGACG", "PBM binding z-score": -0.576}, {"sequence": "CTACCAAGGTGAACAAGGTCGTTGAGTACTATTC", "PBM binding z-score": 6.19}, {"sequence": "AGAATGAGTTTAAGATCAGGGAAACAGAATACAT", "PBM binding z-score": 0.803}, {"sequence": "CCGAGTAGGTTATGGTGCATTCAGGCAACGGTGA", "PBM binding z-score": 0.0938}, {"sequence": "TCTCGGAGGACACGAAAGGTCCGAGCTCGACATC", "PBM binding z-score": -0.242}, {"sequence": "GCTATTAGTTGAAAGGGCAAGCGAATGATTCTCG", "PBM binding z-score": 0.461}, {"sequence": "ACTAGCAGGCGAAGGGTCACTCAAGATTAGTCCG", "PBM binding z-score": 2.23}, {"sequence": "GCTATTAGTTGAAAGGGCTACCGAATGATTCTCG", "PBM binding z-score": -0.406}, {"sequence": "AGCCAAAGTTCAGGACGAGGTAACGTAAAGCACG", "PBM binding z-score": 2.71}, {"sequence": "GCTAGTTGGCCAGTAAAAGGTCACACACCGGTCG", "PBM binding z-score": 3.73}, {"sequence": "CAAACTAGGTCAAGAGGTCAATGTCCGCTTCCCG", "PBM binding z-score": 5.64}, {"sequence": "TCTCGGAGGACACGAAGGTCAGAGATTTCCAGAG", "PBM binding z-score": 2.26}, {"sequence": "ACCTCTAGGTAAGACTCAGTTCAGTGAAGAACGC", "PBM binding z-score": 0.00811}, {"sequence": "ATCTCTAGGGAAAAGTTCAGTGAATCCCGAGGAT", "PBM binding z-score": 0.557}, {"sequence": "AGAATGAGGTTATTAAGCTCAGGGAATTGCGGTC", "PBM binding z-score": 1.38}, {"sequence": "TCATATAGGTGAACAGGTGAAAGTCCGTAAGTTA", "PBM binding z-score": 1.19}]}]}
